# From PubChem BioAssay (NCI)
# Compounds without any hit were thinned out: in the full panel of roughly 79,000, 15% have a hit. Values without a mark were called inactive. Active and inactive are the calls of the source. No stated cut-off is given here; in the data, active means growth inhibition above about 70%; inactive means the rest.
# Legend:
# [1] = NCI Yeast Anticancer Drug Screen. Data for the rad52 strain (AID 147);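 further: 0% = growth of vehicle-treated control cultures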; settings: S. cerevisiae rad52 mutant growth inhibition, stronger effect = higher value
# In short: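 Inhibition of yeast growth, referenced to vehicle controls, was the measured output for a strain with defective DNA damage repair.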
# [2] = NCI Yeast Anticancer Drug Screen. Data for the wt1 strain (AID 149);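 further: 0% = growth of vehicle-treated wt1 cultures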; settings: S. cerevisiae wt1 strain (SPY 50644) growth inhibition, stronger effect = higher value
# In short: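 wt1 yeast, compound-treated; % growth inhibition vs vehicle control.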
# [3] = NCI Yeast Anticancer Drug Screen. Data for the rad50EPP+ strain (AID 151);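 further: 0% = growth of vehicle-treated control cultures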; settings: S. cerevisiae rad50 mutant strain, stronger effect = higher value
# In short: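 Genetically defined yeast (rad50EPP+, DNA damage repair alteration) is grown with compound, and inhibition of growth is expressed relative to vehicle-treated controls.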
# [4] = NCI Yeast Anticancer Drug Screen. Data for the mgt1 strain (AID 153); settings: S. cerevisiae mgt1 mutant growth inhibition, stronger effect = higher value
# In short: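 In the mgt1 strain, test compounds were added and growth inhibition was determined relative to vehicle-treated controls.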
# [5] = NCI Yeast Anticancer Drug Screen. Data for the rad50 strain (AID 155);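 further: 0% = growth of vehicle-only cultures of the same strain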; settings: S. cerevisiae rad50 strain growth inhibition, stronger effect = higher value
# In short: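 Genetically altered yeast (DNA repair pathway); compound treatment; growth inhibition vs vehicle ctrl.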
# [6] = NCI Yeast Anticancer Drug Screen. Data for the mec2-1 strain (AID 157); settings: S. cerevisiae mec2-1 strain, stronger effect = higher value
# In short: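 Each compound was tested on mec2-1 yeast, a strain altered in DNA damage repair or cell cycle control. Growth inhibition is reported relative to vehicle.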
# [7] = NCI Yeast Anticancer Drug Screen. Data for the sgs1 mgt1 strain (AID 161);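 further: 0% = growth of cultures given vehicle only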; settings: S. cerevisiae sgs1 mgt1 strain, stronger effect = higher value
# In short: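 Inhibition of yeast growth, normalised to vehicle-treated controls, is reported for a strain bearing genetic alterations in DNA damage repair.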
# [8] = NCI Yeast Anticancer Drug Screen. Data for the CLN2oe strain (AID 163);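 further: 0% = growth of vehicle-only control cultures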; settings: S. cerevisiae CLN2oe strain, stronger effect = higher value
# In short: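 First, the altered yeast strain was treated with each compound; second, its growth was measured; finally, inhibition was derived by comparison with vehicle controls.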
# [9] = NCI Yeast Anticancer Drug Screen. Data for the cln2 rad14 strain (AID 165);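 further: 0% = growth equal to vehicle treated cultures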; settings: S. cerevisiae cln2 rad14 strain, stronger effect = higher value
# In short: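 Test compounds were added to cln2 rad14 yeast cultures; inhibition of growth was then determined by comparison with vehicle treatment.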
# [10] = NCI Yeast Anticancer Drug Screen. Data for the bub3 strain (AID 167); settings: S. cerevisiae bub3 mutant strain, stronger effect = higher value
# In short: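 Yeast carrying a defined mutation is treated with each compound, and growth is compared with that of vehicle-exposed cells to give inhibition.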
# [11] = NCI Yeast Anticancer Drug Screen. Data for the wt2 strain (AID 169);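 further: 0% = growth of vehicle-treated yeast cultures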; settings: S. cerevisiae wt2 strain growth inhibition, stronger effect = higher value
# In short: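 The panel's yeast strains carry defined changes in DNA repair or cell cycle genes. Each strain is grown with compound, and growth loss is scored relative to vehicle.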
# [12] = NCI Yeast Anticancer Drug Screen. Data for the mlh1 strain (AID 171);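 further: 0% = growth of vehicle-treated control cultures of the same strain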; settings: S. cerevisiae mlh1 strain growth inhibition, stronger effect = higher value
# In short: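 Inhibition values reflect reduced yeast growth in the presence of compound, referenced to vehicle controls, using a strain chosen for its alteration in DNA repair or cell cycle control.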
# [13] = NCI Yeast Anticancer Drug Screen. Data for the sgs1 strain (AID 173);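 further: 0% = growth of vehicle-only control cultures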; settings: S. cerevisiae sgs1 mutant, stronger effect = higher value
# In short: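 Vehicle-treated cultures served as reference for growth inhibition of a yeast strain altered in DNA damage repair or cell cycle control after compound exposure.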
# [14] = NCI Yeast Anticancer Drug Screen. Data for the mlh1 rad18 strain (AID 175); settings: S. cerevisiae mlh1 rad18 strain growth inhibition, stronger effect = higher value
# In short: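 Inhibition values reflect reduced growth of mutant yeast versus vehicle-treated controls following compound exposure; the mutations affect DNA damage repair.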
# [15] = NCI Yeast Anticancer Drug Screen. Data for the rad18 strain (AID 177); settings: S. cerevisiae rad18 mutant growth inhibition, stronger effect = higher value
# In short: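 Steps: expose repair-mutant yeast to compound; measure growth; express as inhibition relative to vehicle control.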
# [16] = at 5.0 µM (retest, dose inferred, filed as 0.5)
# [17] = at 50.0 µM (retest, dose inferred, filed as 5.0)
structure (smiles),measurement,setting,value
COC(=N)c1ccc(O)c(C)c1,growth inhibition,[1]; at 1.2 µM,-3%
same,growth inhibition,[1]; at 3.7 µM,-6%
same,growth inhibition,[1]; at 11.0 µM,-11%
same,growth inhibition,[1]; at 33.0 µM,-16%
same,growth inhibition,[1]; at 100.0 µM,-5%
same,growth inhibition,[2]; at 1.2 µM,-6%
same,growth inhibition,[2]; at 3.7 µM,-5%
same,growth inhibition,[2]; at 11.0 µM,-6%
same,growth inhibition,[2]; at 33.0 µM,-5%
same,growth inhibition,[2]; at 100.0 µM,-3%
same,growth inhibition,[3]; at 1.2 µM,-1%
same,growth inhibition,[3]; at 3.7 µM,1%
same,growth inhibition,[3]; at 11.0 µM,5%
same,growth inhibition,[3]; at 33.0 µM,11%
same,growth inhibition,[3]; at 100.0 µM,9%
same,growth inhibition,[4]; at 1.2 µM,-4%
same,growth inhibition,[4]; at 3.7 µM,-3%
same,growth inhibition,[4]; at 11.0 µM,-2%
same,growth inhibition,[4]; at 33.0 µM,-3%
same,growth inhibition,[4]; at 100.0 µM,-3%
same,growth inhibition,[5]; at 1.2 µM,-7%
same,growth inhibition,[5]; at 3.7 µM,-19%
same,growth inhibition,[5]; [16],-138%
same,growth inhibition,[5]; at 11.0 µM,-6%
same,growth inhibition,[5]; at 33.0 µM,7%
same,growth inhibition,[5]; [17],10%
same,growth inhibition,[5]; at 50.0 µM,50.4%
same,growth inhibition,[5]; at 100.0 µM,3%
same,growth inhibition,[6]; at 1.2 µM,0%
same,growth inhibition,[6]; at 3.7 µM,0%
same,growth inhibition,[6]; [16],-46%
same,growth inhibition,[6]; at 11.0 µM,-1%
same,growth inhibition,[6]; at 33.0 µM,1%
same,growth inhibition,[6]; [17],-21%
same,growth inhibition,[6]; at 50.0 µM,2.2%
same,growth inhibition,[6]; at 100.0 µM,1%
same,growth inhibition,[7]; [16],-53%
same,growth inhibition,[7]; [17],-40%
same,growth inhibition,[7]; at 50.0 µM,-8.2%
same,growth inhibition,[8]; at 1.2 µM,-2%
same,growth inhibition,[8]; at 3.7 µM,3%
same,growth inhibition,[8]; at 11.0 µM,0%
same,growth inhibition,[8]; at 33.0 µM,-3%
same,growth inhibition,[8]; at 100.0 µM,-6%
same,growth inhibition,[9]; [16],-52%
same,growth inhibition,[9]; [17],-22%
same,growth inhibition,[9]; at 50.0 µM,-38.2%
same,growth inhibition,[10]; at 1.2 µM,-3%
same,growth inhibition,[10]; at 3.7 µM,-5%
same,growth inhibition,[10]; [16],-61%
same,growth inhibition,[10]; at 11.0 µM,0%
same,growth inhibition,[10]; at 33.0 µM,-2%
same,growth inhibition,[10]; [17],78% (active)
same,growth inhibition,[10]; at 50.0 µM,5.2%
same,growth inhibition,[10]; at 100.0 µM,4%
same,growth inhibition,[11]; at 1.2 µM,-2%
same,growth inhibition,[11]; at 3.7 µM,0%
same,growth inhibition,[11]; at 11.0 µM,-2%
same,growth inhibition,[11]; at 33.0 µM,-4%
same,growth inhibition,[11]; at 100.0 µM,-1%
same,growth inhibition,[12]; at 1.2 µM,6%
same,growth inhibition,[12]; at 3.7 µM,-6%
same,growth inhibition,[12]; at 11.0 µM,-7%
same,growth inhibition,[12]; at 33.0 µM,-7%
same,growth inhibition,[12]; at 100.0 µM,-7%
same,growth inhibition,[13]; at 1.2 µM,-1%
same,growth inhibition,[13]; at 3.7 µM,-1%
same,growth inhibition,[13]; at 11.0 µM,-1%
same,growth inhibition,[13]; at 33.0 µM,-2%
same,growth inhibition,[13]; at 100.0 µM,-2%
same,growth inhibition,[14]; [16],-123%
same,growth inhibition,[14]; [17],-74%
same,growth inhibition,[14]; at 50.0 µM,-6.9%
same,growth inhibition,[15]; at 1.2 µM,-2%
same,growth inhibition,[15]; at 3.7 µM,-1%
same,growth inhibition,[15]; at 11.0 µM,1%
same,growth inhibition,[15]; at 33.0 µM,3%
same,growth inhibition,[15]; at 100.0 µM,8%
